# Results filed as inconclusive are left out. Unmarked numbers belong to inactive results. The source made the active and inactive calls. Calls come from the whole dose curve; as a rule, active = well fitted inhibition curve with a large enough effect; inconclusive = small, poorly fitted or top-dose-only effect; inactive = flat fitted curve, though single readings scatter.
# How the values were obtained:
# [1] = system: HaCat; assay: Cytotoxic Profiling of Annotated Libraries Using Quantitative High-Throughput Screening (AID 1296008); conditions: Five cell lines viability, CellTiter-Glo ATP luminescence, 48-72 h; max response: stronger effect = lower value; for max response: % is set by controls: 0 for no effect and ±100 for the full control effect
# In short: (§1)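 Cytotoxicity was measured as CellTiter-Glo ATP luminescence, read after 10 min at room temperature. Compound treatment of the cells lasted 48 or 72 hr at 37 degrees Celsius in a qHTS format.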
# [2] = system: KB-3-1; assay: as above; conditions: Five cell lines viability, CellTiter-Glo ATP luminescence, 48-72 h; max response: stronger effect = lower value
# In short: as §1
# [3] = system: HACAT; assay: qHTS assay to identify novel small-molecules to repurpose for Merkel cell carcinoma treatment (AID 1296009); conditions: MCC and control cell lines, CellTiter-Glo viability, 72 h; at 44.8 µM (top of the series) unless noted
# In short: (§2)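 After compound transfer in DMSO, plates were kept 72 hr at 37 degree celsius. Luminescent ATP signal from CellTiter-Glo served as viability measure, normalized against DMSO and no-cell controls.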
# [4] = system: NIH3T3; assay: Cytotoxic Profiling of Annotated Libraries Using Quantitative High-Throughput Screening (AID 1296008); conditions: Five cell lines viability, CellTiter-Glo ATP luminescence, 48-72 h; max response: stronger effect = lower value; for max response: % is set by controls: 0 for no effect and ±100 for the full control effect
# In short: as §1
# [5] = system: HEK293T; assay: qHTS assay to identify novel small-molecules to repurpose for Merkel cell carcinoma treatment (AID 1296009); conditions: MCC and control cell lines, CellTiter-Glo viability, 72 h
# In short: as §2
# Note: nearly all actives have a fitted effect of over 60% in size.
# Potency is the fitted concentration of half-maximal effect.
smiles,measurement,setting,value
CC[C@H]1OC(=O)[C@H](C)[C@@H](O[C@H]2C[C@@](C)(OC)[C@@H](O)[C@H](C)O2)[C@H](C)[C@@H](O[C@H]2O[C@H](C)C[C@H](N(C)C)[C@H]2O)[C@](C)(O)C[C@@H](C)C(=O)[C@H](C)[C@@H](O)[C@]1(C)O,outcome,[1],inactive
same,max response,[2],8.4%
same,outcome,[3],inactive [at 17.4 µM]
Cc1cnc(-c2ccccc2C(C)C)nc1NCc1ccc(-n2ccnn2)cc1,max response,[1],-29.3%
same,max response,[4],-17%
C=C(C)C(=O)O[C@H]1/C(C=O)=C\CC/C(CO)=C/[C@H]2OC(=O)C(=C)[C@@H]2[C@@H]1OC,outcome,[1],inactive
same,max response,[2],9.81%
same,outcome,[3],inactive
Cc1ccc(-c2cn3c4c(sc3n2)CCCC4)cc1,outcome,[1],inactive
same,max response,[2],-4.88%
same,max response,[4],-12.5%
same,outcome,[3],inactive
CN(C)CCC(CSc1ccccc1)Nc1ccc(S(=O)(=O)NC(=O)c2ccc(N3CCN(Cc4ccccc4-c4ccc(Cl)cc4)CC3)cc2)cc1[N+](=O)[O-] (stereo not given),Potency,[1],23.1 µM (active)
same,max response,[4],-12.9%
C=CC(=O)Nc1cc(-n2c(=O)ccc3cnc4ccc(-c5ccc(NS(C)(=O)=O)cc5)cc4c32)ccc1C,max response,[1],-9.43%
same,max response,[4],-11.5%
O=C(CCl)Nc1cccc(NC2=NS(=O)(=O)c3ccccc32)c1,outcome,[1],inactive
same,Potency,[2],14.6 µM (active)
same,outcome,[3],inactive
OC(CC1c2ccccc2-c2cncn21)C1CCCCC1 (stereo not given),max response,[1],-2.64%
same,max response,[4],-17.5%
Cc1ccnc(NC(=O)C(C)c2cccc(C(=O)c3ccccc3)c2)c1 (stereo not given),outcome,[1],inactive
same,max response,[2],-17.5%
same,max response,[4],-5.36%
same,outcome,[3],inactive
COc1ccc(-c2ccccc2)cc1NS(=O)(=O)c1cc(Cl)cc(Cl)c1O,outcome,[1],inactive
same,max response,[2],4.02%
same,outcome,[3],inactive [at 17.4 µM]
Cc1ccc(C)c(NS(=O)(=O)c2cc(C(=O)Nc3ccccc3-c3ccccc3)ccc2C)c1,max response,[1],-22.2%
same,max response,[4],-13.7%
CCOc1ccc(S(=O)(=O)N2CCCCCC2)c2ccccc12,outcome,[1],inactive
same,max response,[2],-18.9%
same,outcome,[4],inactive
same,outcome,[3],inactive
C=CC(=O)N1CCC(Oc2cc3c(Nc4ccc(Cl)c(Cl)c4F)ncnc3cc2OC)CC1,max response,[1],-116%
same,Potency,[4],14.6 µM (active)
C=C1C(=O)O[C@@H]2/C=C(\C)CC/C=C(\C)CC[C@@H]12,outcome,[1],inactive
same,max response,[2],-12.1%
same,outcome,[3],inactive
CC(=O)O[C@H]1CC2C(COC(=O)CC(C)C)=CO[C@@H](OC(=O)CC(C)C)C2[C@]12CO2 (stereo not given in full),max response,[1],-12.1%
same,outcome,[4],inactive
O=C(Nc1ccc(C(F)(F)F)cn1)N1CCN(c2ncccc2C(F)(F)F)CC1,outcome,[1],inactive
same,max response,[2],-14.9%
same,max response,[4],-8.79%
same,outcome,[3],inactive
C[C@@H]1O[C@@H](O[C@H]2[C@@H]3C=CO[C@@H](O[C@@H]4O[C@H](CO)[C@@H](O)[C@H](O)[C@H]4O)[C@@H]3[C@@]3(CO)O[C@@H]23)[C@H](O)[C@H](OC(=O)/C=C/c2ccccc2)[C@H]1O,outcome,[1],inactive
same,outcome,[2],inactive
same,outcome,[3],inactive [at 17.4 µM]
CC1(C)CC[C@]2(C(=O)O[C@@H]3O[C@H](CO)[C@@H](O)[C@H](O)[C@H]3O)CC[C@]3(C)C(=CCC4[C@@]5(C)CC[C@H](O[C@@H]6O[C@H](C(=O)O)[C@H](O)[C@H](O)[C@H]6O)C(C)(C)C5CC[C@]43C)[C@@H]2C1 (stereo not given in full),outcome,[1],inactive
same,outcome,[2],inactive
same,max response,[4],-2.05%
same,outcome,[3],inactive [at 17.4 µM]
C=C1C(=O)O[C@@H]2C=C(COC(C)=O)CC/C=C(\CO)CC[C@@H]12,outcome,[1],inactive
same,max response,[2],7.74%
same,max response,[4],-6.09%
same,outcome,[3],inactive
C=C1C(=O)O[C@@H]2/C=C(\CO)CC/C=C(/C=O)C[C@H](O)[C@@H]12,max response,[1],-0.314%
same,outcome,[2],inactive
same,Potency,[5],18.4 µM (active)
C=C1C(=O)OC2CC(C)=C(C(C)CCCOC(C)=O)C(OC(=O)CC(C)CC)C12 (stereo not given),max response,[1],-2.4%
same,max response,[4],-17.5%
CS/C=C/C(=O)O[C@@H]1CCC2=CC(=O)C(=C(C)C)C[C@]2(C)[C@H]1C,max response,[1],-6.05%
same,max response,[4],-13.9%
Cc1ccc(F)cc1S(=O)(=O)N[C@@H]1CCN(Cc2ccc(OC(C)C)cc2)C1,max response,[1],-5.2%
same,max response,[4],-14.7%
C/C=C(\C)[C@@H]1C(C)=C[C@@H]2[C@H]([C@@H]1/C=C/C=C/C(=O)O)[C@@H](C)CC[C@@H]2O,outcome,[1],inactive
same,Potency,[2],8.05 µM (active)
same,outcome,[3],inactive
C=C1CC[C@@H](O)[C@]2(C)C[C@H]3OC(=O)C(=C)[C@H]3CC12 (stereo not given in full),outcome,[1],inactive
same,max response,[2],1.13%
same,outcome,[3],inactive
CC(CCC1(O)OC2CC3C4CC=C5C[C@@H](O[C@@H]6O[C@H](CO)[C@@H](O[C@@H]7O[C@@H](C)[C@H](O)[C@@H](O)[C@H]7O)[C@H](O)[C@H]6O[C@@H]6O[C@@H](C)[C@H](O)[C@@H](O)[C@H]6O)CC[C@]5(C)C4CC[C@]3(C)[C@@]2(O)[C@@H]1C)CO[C@@H]1O[C@H](CO)[C@@H](O)[C@H](O)[C@H]1O (stereo not given in full),outcome,[1],inactive
same,outcome,[2],inactive
same,max response,[4],4.51%
same,outcome,[3],inactive [at 9.27 µM]

# Source: PubChem BioAssay (NCATS)
